Tau fibril FP: qHTS for Inhibitors of Tau Fibril Formation, Fluorescence Polarization; Microtubule-associated protein tau (Homo sapiens), P10636; K18 P301L tau heparin fibrillization, Alexa594 FP, 6 h; Potency, µM (doses to about 57.7 µM), for the others: at the highest dose activity, negative = inhibition, hits mostly inhibitors; 0.39% of 280,000 active; also: nearly all actives have a fitted effect of over 55% in size
Target sequence (P10636 561-689 P618L limits assumed): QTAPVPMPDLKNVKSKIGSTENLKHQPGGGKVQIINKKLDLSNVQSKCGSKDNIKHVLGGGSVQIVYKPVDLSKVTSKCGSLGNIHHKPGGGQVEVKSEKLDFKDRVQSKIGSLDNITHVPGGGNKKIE
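Human K18 P301L fragment (15 uM unlabeled plus 0.24 uM Alexa 594-labeled) in 100 mM sodium acetate pH 7 with compound, aggregation induced by 20 uM heparin for 6 hr at 37 C. ThT (30 uM) added for 1 hr, then Alexa 594 FP read.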
Tau ThT inhib: qHTS for Inhibitors of Tau Fibril Formation, Thioflavin T Binding. 2.1% of 270,000 active. Microtubule-associated protein tau (Homo sapiens), P10636. Potency, µM (doses to about 57.4 µM), for inactives: at the top dose activity, negative = inhibition, hits mostly inhibitors. recombinant tau K18 P301L, heparin-induced fibrillization, ThT fluorescence; also: nearly all actives have a fitted effect of over 55% in size
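Using a mix of unlabeled (15 uM) and Alexa 594-labeled (0.24 uM) tau K18 P301L, heparin-triggered fibrillization over 6 hr at 37 C was scored by ThT fluorescence.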
TRb SRC2 PPI: qHTS for Inhibitors of the Interaction of Thyroid Hormone Receptor and Steroid Receptor Coregulator 2; TRbeta-SRC2 peptide binding, fluorescence polarization; receptor liganded with 1 µM T3; Potency, µM (highest dose often 106 µM), for the others: top-dose activity change, negative = inhibition, usual class: inhibitors; 0.065% of 280,000 active;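 also: plate controls were bound peptide for no effect and peptide without receptor for full effect; nearly all actives have a fitted effect of over 50% in size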
Target sequence (P10828 whole entry, looked up): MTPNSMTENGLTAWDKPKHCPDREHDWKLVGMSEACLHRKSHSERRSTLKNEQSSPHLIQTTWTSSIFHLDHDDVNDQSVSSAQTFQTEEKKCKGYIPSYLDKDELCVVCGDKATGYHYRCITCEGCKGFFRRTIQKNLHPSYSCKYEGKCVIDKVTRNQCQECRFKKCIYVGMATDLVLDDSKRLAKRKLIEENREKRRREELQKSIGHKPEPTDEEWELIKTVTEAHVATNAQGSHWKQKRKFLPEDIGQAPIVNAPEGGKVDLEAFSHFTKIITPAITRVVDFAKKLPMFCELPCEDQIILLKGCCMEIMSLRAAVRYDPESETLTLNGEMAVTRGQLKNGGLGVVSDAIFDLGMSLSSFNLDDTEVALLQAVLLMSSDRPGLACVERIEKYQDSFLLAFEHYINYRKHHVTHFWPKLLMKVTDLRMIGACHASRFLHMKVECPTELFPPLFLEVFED
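Each compound concentration gave % activity, normalized to unbound and bound Texas Red SRC2 controls, from polarization read after 5 hr ambient incubation with T3-loaded human TRb LBD.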
Tau fluor cs: Counterscreen qHTS for Inhibitors of Tau Fibril Formation, Fluorescence Polarization | tau K18 P301L Alexa594 fluorescence, heparin fibrillization | Potency, µM (doses to about 57.7 µM), without a hit: at the highest dose activity change, negative = decrease | 0.93% of 280,000 active; also: nearly all actives have a fitted effect of over 55% in size
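Human tau K18 P301L (15 uM unlabeled, 0.24 uM Alexa 594-labeled) in 100 mM sodium acetate pH 7 with 20 uM heparin, 6 hr at 37 C. ThT 30 uM added, 1 hr ambient; Alexa 594 FP and total fluorescence read at 555/632 nm.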
TexasRed fluor: Total Fluorescence Counterscreen for Inhibitors of the Interaction of Thyroid Hormone Receptor and Steroid Receptor Coregulator 2 | AID 1479, 2009 | Potency, µM (titrated, usually from 106 µM), without a hit: top-dose fluorescence change, negative = quenching | 0.29% of 280,000 active | TRb/SRC2 Texas Red total fluorescence interference; active = well fitted curve in either direction with a large enough effect; inconclusive = small, poorly fitted or top-dose-only effect
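Human TRβ ligand-binding domain (0.6 uM) and Texas Red SRC2 peptide (20 nM) in Tris buffer with 1 uM T3 and 5% DMSO were incubated with pinned compound for 5 hr at ambient temperature. Total fluorescence was computed as S + 2P (555/632 nm).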
* hit, by the source's call; [ ] = another dose, or the depositor's remark. Most compounds without a hit are left out; they make up all but 3.1% or so of the library. Unless noted, calls follow the shape of the dose curve; as a rule, active = well fitted curve in the direction sought with a large enough effect; inconclusive = small, poorly fitted or top-dose-only effect, or another doubt; inactive = no such curve, though single readings can be large; an effect the other way counts as inactive or inconclusive. Unless noted, % is scaled to controls: 0 for no effect and ±100 for the full control effect; potency is read from the fitted curve at half-maximal effect.

O=C(Nc1cccc(-c2nc3ccccc3s2)c1)c1cccs1 was read as Tau fibril FP 22µM*, Tau ThT inhib inconclusive, TRb SRC2 PPI 5%, Tau fluor cs inconclusive and TexasRed fluor -3%.
O=C1CCCC2=C1Sc1ccc(Cl)cc1N2 was read as Tau fibril FP 15%, Tau ThT inhib 6.3µM*, TRb SRC2 PPI -1%, Tau fluor cs -15% and TexasRed fluor -4%.
Screening CCC(=O)Nc1sc2c(c1C(=O)Nc1ccc(Br)cc1)CCCCC2 returned Tau fibril FP -3%, Tau ThT inhib -13%, TRb SRC2 PPI -9%, Tau fluor cs -12% and TexasRed fluor 3%.
COc1cc2c(cc1NC(=O)Nc1ccccc1)oc1ccccc12 was read as Tau fibril FP -8%, Tau ThT inhib 2%, TRb SRC2 PPI 1%, Tau fluor cs 7.1µM*[quencher] and TexasRed fluor -4%.
For O=c1c2c3c(sc2[nH]c(=S)n1Cc1ccco1)CCC3 the results were Tau fibril FP -13%, Tau ThT inhib inconclusive, TRb SRC2 PPI 2%, Tau fluor cs -16% and TexasRed fluor -4%.
`O=C(Nc1nnc(S(=O)(=O)N2CCCCCC2)s1)c1ccccc1` gave Tau fibril FP 1%, Tau ThT inhib 14µM*, TRb SRC2 PPI -11%, Tau fluor cs inconclusive and TexasRed fluor inconclusive.
For CCN(c1ccccc1)S(=O)(=O)c1cc(Br)cc2c1N(C(=O)C1CC1)CC2 the results were Tau fibril FP -9%, Tau ThT inhib -6%, TRb SRC2 PPI 1%, Tau fluor cs -22% and TexasRed fluor -1%.
For CCOC(=O)c1csc(NC(=O)CSc2nnnn2-c2ccc(OC)cc2)n1 the results were Tau fibril FP inconclusive, Tau ThT inhib -20%, TRb SRC2 PPI -17%, Tau fluor cs -16% and TexasRed fluor 0%.
Cc1nn(-c2ccccc2)c(N)c1N=Nc1ccc2ccccc2c1 was read as Tau fibril FP 1%, Tau ThT inhib 5µM*, TRb SRC2 PPI 2%, Tau fluor cs 16µM*[quencher] and TexasRed fluor -2%.
For CCOC(=O)CNC(=O)CSc1cn(CC(=O)N2CCCCCC2)c2ccccc12 the results were Tau fibril FP -10%, Tau ThT inhib -14%, TRb SRC2 PPI -9%, Tau fluor cs -11% and TexasRed fluor -2%.
For O=C(Nc1ncc([N+](=O)[O-])s1)c1cccc([N+](=O)[O-])c1 the results were Tau fibril FP 13%, Tau ThT inhib 18µM*, TRb SRC2 PPI 12%, Tau fluor cs -14% and TexasRed fluor inconclusive.
CN(C)C(=O)c1ccc(-c2cncnc2NCc2cccs2)cc1 was read as Tau fibril FP -7%, Tau ThT inhib -9%, TRb SRC2 PPI 6%, Tau fluor cs -7% and TexasRed fluor 1%.
CC(CNc1ccccc1O)C(=O)O (configuration not stated) was read as Tau fibril FP inconclusive, Tau ThT inhib 28µM*, TRb SRC2 PPI -6%, Tau fluor cs inconclusive and TexasRed fluor -9%.
`Cc1ccc(S(=O)(=O)N[C@H]2COC(=O)[C@@H](Cc3ccccc3)NC(=O)[C@@H](C)COC(=O)C/C=C\[C@@H]2C)cc1` gave Tau fibril FP -3%[11.6 µM], Tau ThT inhib 1%[11.5 µM], TRb SRC2 PPI 9%[11.2 µM], Tau fluor cs -4%[11.6 µM] and TexasRed fluor 2%[11.2 µM].
For O=C(c1ccccc1)c1ccc2nc(-c3ccco3)c(-c3ccco3)nc2c1 the results were Tau fibril FP inconclusive, Tau ThT inhib 14µM*, TRb SRC2 PPI 3%, Tau fluor cs inconclusive and TexasRed fluor -17%.
CCCc1ccc(Oc2cn[nH]c2-c2ccc(O)c(C)c2O)cc1 was read as Tau fibril FP -6%, Tau ThT inhib 25µM*, TRb SRC2 PPI -4%, Tau fluor cs 14µM*[quencher] and TexasRed fluor -4%.
NC1=Nc2cccc3cccc1c23 was read as Tau fibril FP 7%, Tau ThT inhib inconclusive, TRb SRC2 PPI 0%, Tau fluor cs 3% and TexasRed fluor 3%.
`COc1cccc(CNc2cnc3ccccc3c2)c1O` gave Tau fibril FP 10%, Tau ThT inhib inconclusive, TRb SRC2 PPI -2%, Tau fluor cs inconclusive and TexasRed fluor 0%.
For COCCN1C(=O)/C(=C/c2ccc(N3CCCC3)cc2C)SC1=S the results were Tau fibril FP inconclusive, Tau ThT inhib 7.1µM*, TRb SRC2 PPI 3%[53 µM], Tau fluor cs -13% and TexasRed fluor 7%[53 µM].
Screening Cc1ccc(NC(=O)CN(C)S(=O)(=O)c2ccc3[nH]c4c(c3c2)CCCC4)c(Cl)c1 returned Tau fibril FP 6%, Tau ThT inhib -4%, TRb SRC2 PPI -1%, Tau fluor cs inconclusive and TexasRed fluor -3%.
For CC(=O)c1ccc(OCC(O)CN2CCN(c3ccccn3)CC2)cc1 (configuration not stated) the results were Tau fibril FP -1%, Tau ThT inhib inconclusive, TRb SRC2 PPI 1%, Tau fluor cs -4% and TexasRed fluor -1%.
CCOc1ccccc1NC(=O)c1sc2nc(-c3ccc(OC)cc3)ccc2c1N was read as Tau fibril FP 13%, Tau ThT inhib inconclusive, TRb SRC2 PPI 6%, Tau fluor cs 3.5µM*[quencher] and TexasRed fluor -3%.
Clc1ccc2[nH]c3c(c2c1)CCc1cn[nH]c1-3 was read as Tau fibril FP -13%, Tau ThT inhib inconclusive, TRb SRC2 PPI 2%, Tau fluor cs 8.9µM*[quencher] and TexasRed fluor -2%.
`Cc1ccc([N+](=O)[O-])cc1-c1[nH]c(-c2ccc(O)c(O)c2)nc1-c1ccccc1` gave Tau fibril FP 16%, Tau ThT inhib inconclusive, TRb SRC2 PPI 7%, Tau fluor cs 13µM*[quencher] and TexasRed fluor -5%.
`C=C(C(=O)c1ccccc1)C(C)C(=C)C(=O)c1ccccc1` gave Tau fibril FP -20%, Tau ThT inhib 28µM*, TRb SRC2 PPI -11%, Tau fluor cs -14% and TexasRed fluor 2%.
Screening CCC(CC)C(=O)Nc1cccc(-c2nc3ncccn3c2C)c1 returned Tau fibril FP -5%, Tau ThT inhib 3%, TRb SRC2 PPI -1%, Tau fluor cs -2% and TexasRed fluor -1%.
Cc1cc([N+](=O)[O-])nn1CCCC(=O)Nc1ccc(Cl)cc1Cl was read as Tau fibril FP -5%, Tau ThT inhib 2%, TRb SRC2 PPI 1%, Tau fluor cs -5% and TexasRed fluor -3%.
For CC(C)C(=O)Nc1nc(-c2ccc([N+](=O)[O-])cc2)cs1 the results were Tau fibril FP 4%, Tau ThT inhib -14%, TRb SRC2 PPI 2%, Tau fluor cs -3% and TexasRed fluor -4%.
`Cc1ccc(-c2[nH]nc(N)c2N=Nc2cccc(Cl)c2C)cc1` gave Tau fibril FP inconclusive, Tau ThT inhib 13µM*, TRb SRC2 PPI 3%, Tau fluor cs 6.3µM*[quencher] and TexasRed fluor -2%.

Screens as filed in PubChem BioAssay.
